Hits are enriched below; roughly 14% of the tested compounds scored in any of these assays.
Pf growth 48h = Primary qHTS for delayed death inhibitors of the malarial parasite plastid, 48 hour incubation; P. falciparum luciferase growth in erythrocytes, 48 h; actives 5.9% (n = 310,000); AID 504832, 2011; Potency, µM (titrated, usually from 28.7 µM), without a hit: top-dose activity change, negative = inhibition, hits mostly inhibitors; note: potency is the fitted concentration of half-maximal effect
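Luciferase-expressing P. falciparum in infected erythrocytes (2% hematocrit, 0.1% parasitemia final) in RPMI 1640/0.5% Albumax were exposed to compound for 48 hours at 37 C, 5% CO2; growth read as luminescence.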
HCV inh = qHTS Assay for Inhibitors of Hepatitis C Virus (HCV) | AID 651820, 2012 | Huh7.5.1 HCVcc-Cre infection, luciferase reporter, 44 h | actives 3.4% (n = 340,000) | Potency, µM (highest dose often 41.8 µM), for the others: at the top dose activity change, negative = inhibition, usual class: inhibitors; note: potency is the fitted concentration of half-maximal effect
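Reporter virus HCVcc-Cre (~0.5 moi) infects cells exposed to compound; seeding density 1,000 cells/well with 4 h settling beforehand. Luminescence, 15 sec read, taken 44 h post-infection following a 15 min RT substrate incubation.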
LASV entry inh = qHTS for Inhibitors of binding or entry into cells for Lassa Virus. Lassa virus pseudotype entry inhibition, cell reporter. Potency, µM (top dose mostly 37.9 µM), for the others: at the top dose activity change, negative = inhibition, hits mostly inhibitors. actives 1.2% (n = 300,000). AID 540256, 2011; calls by dose curve; tested in HEK293 cells; note: potency is the fitted concentration of half-maximal effect; nearly all actives have a fitted effect of over 50% in size
Pf growth 96h = Primary qHTS for delayed death inhibitors of the malarial parasite plastid, 96 hour incubation. P. falciparum luciferase reporter growth, 96 h. Potency, µM (highest dose often 28.7 µM), inactives show at the highest dose activity change, negative = inhibition, usual class: inhibitors. actives 6.9% (n = 320,000). AID 504834, 2011; note: potency is the fitted concentration of half-maximal effect
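Infected RBCs, 2% Hct / 0.05% parasitemia final; luciferase-reporter P. falciparum; cpd 96 h, 37 C, 5% CO2; luciferase detection reagent; luminescence.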
Marburg entry inh = qHTS for inhibitors of binding or entry into cells for Marburg Virus; Marburg virus pseudotyped entry inhibition, cell reporter; Potency, µM (doses to about 37.8 µM), inactives show top-dose activity change, negative = inhibition, usual class: inhibitors; actives 1.8% (n = 300,000); AID 540276, 2011; calls by dose curve; tested in HEK293 cells; note: potency is the fitted concentration of half-maximal effect
HCMV antiviral = qHTS Assay for inhibitors of the human cytomegalovirus (HCMV); HFF cells, HCMV-luciferase reporter, 72 h; hits give low values; activity change, negative = inhibition, % at 57.5 µM; actives 4.5% (n = 410,000); AID 1259415, 2018; in the data active = activity change below about -60%; inconclusive = no clear call, values can overlap the other calls; inactive = above about -39%
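Luciferase read-out from HCMV-luciferase-infected HFFs (MOI 1 PFU/cell) 72 h post infection at 37C; compounds added after 16 h cell attachment; activity normalized between buffer-only basal and Salinomycin (10uM) inhibitor controls.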
Numbers without * were called inactive; ? = inconclusive; . = not tested or not shown; [ ] = another dose, or the depositor's remark. Unless noted, calls come from the whole dose curve; as a rule, active = well fitted inhibition curve with a large enough effect; inconclusive = small, poorly fitted or top-dose-only effect, or another doubt; inactive = no such curve, though single readings can be large or run the other way. % is set by controls: 0 for no effect and ±100 for the full control effect.

SMILES | Pf growth 48h | HCV inh | LASV entry inh | Pf growth 96h | Marburg entry inh | HCMV antiviral
COc1ccc(-c2nc3c(c(=O)[nH]c(=O)n3Cc3ccccc3)n2C)cc1 | 5% | -1% | -18% | . | 10% | -7
Cc1nn(C)c2c1c(C(F)(F)F)cc(=O)n2C(C)C(=O)NCCc1ccccc1 (centres undefined) | . | . | 12%[46.1 µM] | . | . | -2
CCCN1CCN(CCCNC(=O)c2ccc3c(Cl)c4c(nc3c2)CCCC4)CC1 | ? | ? | . | 45% | . | 0
CCCOc1ccc(N2C(=O)CC(N(CCc3ccc(OC)cc3)C(=O)c3ccccc3)C2=O)cc1 (centres undefined) | -7% | ? | ? | 25% | -18% | 8
NC(=O)c1ccc[n+](CC(=O)Nc2ccccc2C(=O)O)c1 | -9% | 6% | -19%[46.1 µM] | 30% | 9%[46.1 µM] | -20
CCO[C@@H]1OC(C(=O)N2CCOCC2)=C[C@H](C2CCCCC2)[C@H]1CCCO | -8% | 23% | . | 3% | . | 8
CCOC(=O)c1cc(-c2ccc(N3CCOCC3)cc2)nn1-c1ccc(F)cc1F | 12µM* | 11µM* | ? | 12µM* | -29% | 35
O=C(C1=C[C@H](c2ccc(C(F)(F)F)cc2)C[C@H](OCc2ccc(CO)cc2)O1)N1CCCCCCC1 | ? | 1%[8.37 µM] | . | 9.3µM* | . | .
Cc1cccc(NC(=S)N2CCN(C(=O)c3ccco3)CC2)c1 | 5% | -2% | -28%[46.1 µM] | ? | -14%[46.1 µM] | -19
Cc1nc2ccc(C(C(F)(F)F)(C(F)(F)F)C(F)(F)F)cc2[nH]1 | ? | ? | 16µM* | . | -19% | -2
Nc1nc(=S)c2ncn(C3OC(CO)CC3O)c2[nH]1 (centres undefined) | . | 16% | -5% | . | 29% | ?
CN/C=C1\C(=O)C(C)(C)Oc2ccc3ccc(=O)oc3c21 | -9% | ? | 3% | . | 0% | 47
C/C(CC(=O)Nc1ccc(N(C)C)cc1)=N\NC(=O)c1ccc(C(C)(C)C)cc1 | -7% | 13% | . | 4.1µM* | . | 11
O=C1CC(c2ccc(F)c(Br)c2)C2=C(CCCC2=O)N1 (centres undefined) | -18% | -8% | 22% | -2% | -2% | -102*
Cc1ccc(/C=C2/SC(=S)N(CCC(=O)N3CCOCC3)C2=O)cc1 | ? | -25% | -2%[46.1 µM] | 6% | 4%[46.1 µM] | -23
O=C(C[n+]1cccc2ccccc21)c1ccc([N+](=O)[O-])cc1 | ? | 11µM* | ? | ? | ? | -13
CCN(CC)S(=O)(=O)c1ccc2c(c1)N(CC(=O)Nc1c(C)cc(C)cc1C)C(=O)C1CCCN21 (centres undefined) | . | . | 3%[46.1 µM] | . | . | 12
COc1ccc(C(=O)Nc2ccccc2C(=O)N/N=C/c2ccccn2)cc1OC | 4.1µM* | ? | 10µM* | 12µM* | ? | -109*
O=C(Nc1ccc(O)cc1)c1cccc(Oc2ccc([N+](=O)[O-])cc2)c1 | -3% | 11µM* | ? | ? | ? | -33
Cc1oc2ncn(CC(C)C)c(=O)c2c1C(=O)N(Cc1ccccc1)C(C)C | . | . | 10%[46.1 µM] | . | . | 20
COc1ccc2nc3ccccc3[n+]([O-])c2c1 | . | 3% | 18% | . | ? | 2
Cc1ccc(NC(=O)CCNS(=O)(=O)c2ccc3c(c2)CCC(=O)N3)cc1F | 50% | 6% | . | 9.3µM* | . | 55
CC1=CCC(C(C)(C)O)CC1 (centres undefined) | 3% | . | . | 14% | . | .
CCCCCSc1nncc(=O)[nH]1 | 25% | 11% | -2% | 68% | 19% | 7
Cc1ccc(C(=O)Nc2ccc(-c3nc4ccccc4o3)cc2)cc1Cl | . | . | 4%[46.1 µM] | . | . | 16
SMILES | Pf growth 48h | HCV inh | LASV entry inh | Pf growth 96h | Marburg entry inh | HCMV antiviral
Cc1cc(C)c(C#N)c(SCS(=O)Cc2ccccc2)n1 (centres undefined) | 24% | ? | -14% | -10% | -1% | -23
O=C(CC1CCC1)Nc1cccc2c([N+](=O)[O-])cccc12 | . | -23% | -10%[46.1 µM] | . | -7%[46.1 µM] | ?
C/C(=N\Nc1nc(C(C)(C)C)cs1)c1ccc(O)cc1 | ? | -20% | . | ? | . | -22
CCC(C)(C)C(=O)O[C@@H]1C[C@H](C)C=C2C=C[C@H](C)[C@@H](CC[C@H]3C[C@@H](O)CC(=O)O3)[C@H]21 | -6%[12.8 µM] | . | . | -25%[12.8 µM] | . | .
CCc1ccc(C2C(C(C)=O)=C(C(=O)OC)Nc3nnnn32)cc1 (centres undefined) | -17% | -1% | -8% | 5.2µM* | 0%[46.1 µM] | -14
CN1C(=CC=C2C=C(I)C(=O)C(I)=C2)C(C)(C)c2ccccc21 | 3.3µM* | -24% | 12% | 2.1µM* | -3%[46.1 µM] | -77*
COc1ccc2cc(CCNC(=O)c3cccc([N+](=O)[O-])c3)c(=O)[nH]c2c1 | 5.2µM* | -23% | . | ? | . | ?
COCCCn1c(-c2ccccc2Cl)n[nH]c1=S | -4% | 0% | 8% | 1.9µM* | 27% | 15
COc1ccccc1N1CCN(C(=O)c2ccccc2N(C)S(=O)(=O)c2ccc(C)cc2)CC1 | 10µM* | ? | ? | ? | ? | -20
Cc1cccc(C)c1OCCn1nc(C(=O)O)c2ccccc2c1=O | . | 1% | 6.3µM* | 6% | 10µM* | -27
O=C(NC1CN2CCC1CC2)c1ccc(Cl)cc1 (centres undefined) | . | . | . | . | . | -7
COCC(C)n1c(C)cc(C(=O)CN2C(=O)NC(Cc3c[nH]c4ccccc34)C2=O)c1C (centres undefined) | . | -14% | -13% | 5.2µM* | 7% | -6
O=C(C1CCCCC1)N1C[C@H](O)[C@@H](n2cc(-c3ccc(F)cc3)nn2)C[C@@H]1c1ccccc1 | . | . | . | . | . | -12
C/C(CC(=O)Nc1cccc2c1CCCC2)=N\NC(=O)c1ccccc1N | ? | 3% | 17% | 11% | 14% | 86
C/C(CC1(O)C(=O)N(C)c2ccccc21)=N\O (centres undefined) | 10% | 6% | 19% | ? | 8% | ?
Cc1noc(C)c1S(=O)(=O)N(CC(=O)NC1CCC(C)CC1)c1ccc(C(C)C)cc1 (centres undefined) | 10µM* | -7% | . | ? | . | -34
COc1cc2c(C#N)c(N3CCc4ccccc4C3)nc(N)c2c(N)n1 | 8.3µM* | ? | 7% | ? | ? | 14
CC1(C)Oc2ccc3ccc(=O)oc3c2/C(=C/Nc2cccc(O)c2)C1=O | 13µM* | ? | ? | 81% | ? | -35
Cc1csc(SCC(=O)Nc2ccc(Cl)cn2)n1 | -9% | ? | ? | -26% | 19% | 13

Source: PubChem BioAssay
